Source: PubChem BioAssay (NCI)
Several values for one entry are separate records, joined by “and”; a condition that tells them apart may be missing. Identical values can stand only once. The panel holds about 83,000 compounds, 20% with a hit somewhere; the sample as a whole holds those more often.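 Cells were grown in 96-well plates and exposed to the test compound at a single concentration for 48 hours; results are reported as percent growth, with values below 10 considered active.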 Activity calls are given as the source filed them.

Assays:
Assay in all cases: NCI-60 one-dose screen, 48 h (100 = growth as untreated, 0 = no growth, -100 = all killed)
Conditions in all cases: 10 µM unless noted
HCT-15 colon = tested on: HCT-15 colon
HT29 colon = tested on: HT29 colon
SNB-75 CNS = tested on: SNB-75 CNS
SNB-19 CNS = tested on: SNB-19 CNS
U251 CNS = tested on: U251 CNS
PC-3 prostate = tested on: PC-3 prostate
SK-MEL-5 melanoma = tested on: SK-MEL-5 melanoma
UACC-62 melanoma = tested on: UACC-62 melanoma
LOX IMVI melanoma = tested on: LOX IMVI melanoma
SK-MEL-28 melanoma = tested on: SK-MEL-28 melanoma

Measured: growth

O=C(NNc1ccccc1)C1CCCN1 (stereo not given)
active: LOX IMVI melanoma 8.66%
inactive: HCT-15 colon 40.5% | HT29 colon 62.3% | SNB-75 CNS 90.7% | SNB-19 CNS 94.1% | U251 CNS 82.3% | PC-3 prostate 77% | SK-MEL-5 melanoma 89.1% | UACC-62 melanoma 16.2% | SK-MEL-28 melanoma 69.2%

CCCCCCCCn1ccc2cc(NC(=O)CN3CCN(c4nc(C)cc(N5CCCCC5)n4)CC3)ccc21
inactive: HCT-15 colon 73.2% | HT29 colon 57.4% | SNB-75 CNS 87.6% | SNB-19 CNS 94.3% | U251 CNS 80.4% | PC-3 prostate 71.8% | SK-MEL-5 melanoma 82.1% | UACC-62 melanoma 81.2% | LOX IMVI melanoma 103% | SK-MEL-28 melanoma 94.6%

O=C1c2cc3c(cc2-c2c1c1ccc(Cl)cc1c(=O)n2CCCn1ccnc1)OCO3
active: HCT-15 colon 7.3% | HT29 colon -62.9% | SNB-75 CNS 0.456% | U251 CNS -33.1% | SK-MEL-5 melanoma -93% | UACC-62 melanoma -57.7% | LOX IMVI melanoma -76.8%
inactive: SNB-19 CNS 17.3% | PC-3 prostate 19.9% | SK-MEL-28 melanoma 15.5%

CC(C)=CCc1cc(O)c(O)c2oc3cc(O)cc(O)c3c(=O)c12
inactive: HCT-15 colon 22.3% | HT29 colon 91.7% | SNB-75 CNS 60.2% | SNB-19 CNS 52.6% | U251 CNS 41% | PC-3 prostate 68.8% | SK-MEL-5 melanoma 56.1% | UACC-62 melanoma 54% | LOX IMVI melanoma 32.6% | SK-MEL-28 melanoma 84.4%

CCCCCC#CC1OC23CCCCC2C(C#N)(C(=N)O3)C1(C#N)C#N (stereo not given)
inactive: HCT-15 colon 102% | HT29 colon 88% | SNB-75 CNS 88.5% | SNB-19 CNS 95% | U251 CNS 96.4% | PC-3 prostate 81% | SK-MEL-5 melanoma 96.7% | UACC-62 melanoma 83.1% | LOX IMVI melanoma 89.7% | SK-MEL-28 melanoma 109%

O=C1/C(=C/c2ccc(-c3ccccc3C(F)(F)F)o2)SC(=S)N1CCc1ccc(O)cc1
inactive: HCT-15 colon 29.6% | HT29 colon 14.8% | SNB-75 CNS 29.2% | SNB-19 CNS 87.8% | U251 CNS 44.1% | PC-3 prostate 48.6% | SK-MEL-5 melanoma 84.4% | UACC-62 melanoma 47% | LOX IMVI melanoma 41.4% | SK-MEL-28 melanoma 69.5%

COc1cc(/C=N/NC(=O)CCN2c3ccccc3Sc3ccccc32)cc(OC)c1OC
inactive: HCT-15 colon 96.4% | HT29 colon 90% | SNB-75 CNS 91.6% | SNB-19 CNS 90.4% | U251 CNS 97.8% | PC-3 prostate 61.4% | SK-MEL-5 melanoma 76.5% | UACC-62 melanoma 62.6% | LOX IMVI melanoma 79.5% | SK-MEL-28 melanoma 97.5%

COC(=O)N/N=C/c1c[n+]([O-])c2ccccc2[n+]1[O-]
inactive: HCT-15 colon 106% | HT29 colon 106% | SNB-75 CNS 100% | SNB-19 CNS 104% | U251 CNS 96.6% | PC-3 prostate 86% | SK-MEL-5 melanoma 114% | UACC-62 melanoma 101% | LOX IMVI melanoma 97.7% | SK-MEL-28 melanoma 105%

O=C1/C(=C/c2ccc(F)c(F)c2)CN(C(=O)C(Cl)Cl)C/C1=C\c1ccc(F)c(F)c1
active: HCT-15 colon -74.9% | HT29 colon -26.6% | SNB-75 CNS -84.7% | SNB-19 CNS -93.1% | U251 CNS -99.3% | PC-3 prostate -85.2% | SK-MEL-5 melanoma -95.3% | UACC-62 melanoma -85.2% | LOX IMVI melanoma -90.1% | SK-MEL-28 melanoma -92.6%

CCOC(=O)c1cc2c(n1Cc1cc(OC)cc(OC)c1Br)-c1nc(NC(C)=O)sc1CCC2
inactive: HCT-15 colon 83% | HT29 colon 63.3% | SNB-75 CNS 65.7% | SNB-19 CNS 83.9% | U251 CNS 63.3% | PC-3 prostate 22.1% | SK-MEL-5 melanoma 82.1% | UACC-62 melanoma 67.3% | LOX IMVI melanoma 80.3% | SK-MEL-28 melanoma 98.6%

Cc1ccc(C(=O)N(CCCN)[C@@H](c2nc3cc(Cl)ccc3c(=O)n2Cc2ccccc2)C(C)C)cc1
inactive: PC-3 prostate 16.4%
active: HCT-15 colon -50% | HT29 colon 0.611% | SNB-75 CNS -18.7% | SNB-19 CNS 5.11% | U251 CNS -65% | SK-MEL-5 melanoma -94.2% | UACC-62 melanoma -79.6% | LOX IMVI melanoma -90% | SK-MEL-28 melanoma -31%

Cc1cnc(C(=O)NNc2nc3sc4c(c3c(=O)[nH]2)C(C)CCC4)cn1 (stereo not given)
active: SK-MEL-5 melanoma -38.1% | UACC-62 melanoma 8.87% | LOX IMVI melanoma 0.703%
inactive: HCT-15 colon 26% | HT29 colon 27.9% | SNB-75 CNS 36.8% | SNB-19 CNS 22.3% | U251 CNS 10.4% | PC-3 prostate 29.7% | SK-MEL-28 melanoma 23.3%

COc1cc(OC)cc(-c2ccc(-c3ccc(C(=N)N)cn3)s2)c1
inactive: HCT-15 colon 41.7% | HT29 colon 37.2% | SNB-75 CNS 94.6% | SNB-19 CNS 92.1% | PC-3 prostate 69.1% | SK-MEL-5 melanoma 80.5% | UACC-62 melanoma 98.2% | LOX IMVI melanoma 14% | SK-MEL-28 melanoma 109%
active: U251 CNS 5.78%

O=C(/C=C/C12c3ccccc3C(c3ccccc31)C1C(=O)NC(=O)C12)c1ccncc1 (stereo not given)
inactive: HT29 colon 12.1% | SNB-75 CNS 13.7% | SNB-19 CNS 14.5% | PC-3 prostate 20.8% | SK-MEL-5 melanoma 27.6% | UACC-62 melanoma 23.4% | SK-MEL-28 melanoma 24.7%
active: HCT-15 colon 4.66% | U251 CNS 7.81% | LOX IMVI melanoma -10.7%

O=C(Cn1cc(CN2CCN(c3ccnc4cc(Cl)ccc34)CC2)nn1)Nc1cccc([N+](=O)[O-])c1
inactive: HCT-15 colon 102% | HT29 colon 101% | SNB-75 CNS 83.4% | SNB-19 CNS 90.3% | U251 CNS 81.6% | PC-3 prostate 58.5% | SK-MEL-5 melanoma 70.1% | UACC-62 melanoma 70.8% | LOX IMVI melanoma 85.1% | SK-MEL-28 melanoma 104%

C#Cc1cc(C(=O)Nc2ccc(CN3CCN(C)CC3)c(C(F)(F)F)c2)ccc1C
active: HT29 colon 5.65%
inactive: HCT-15 colon 26.3% | SNB-75 CNS 76.3% | SNB-19 CNS 94.9% | U251 CNS 56% | PC-3 prostate 61.5% | SK-MEL-5 melanoma 15.6% | UACC-62 melanoma 40.2% | LOX IMVI melanoma 31.1% | SK-MEL-28 melanoma 18.8%

COc1ccc(-c2cc(-c3cc(OC)c(OC)c(OC)c3)c(C#N)c(=O)n2CCCCC(=O)O)cc1
inactive: HCT-15 colon 77.3% | HT29 colon 99.4% | SNB-75 CNS 51.8% | SNB-19 CNS 96.3% | U251 CNS 91.5% | PC-3 prostate 90.9% | SK-MEL-5 melanoma 93.6% | UACC-62 melanoma 89.8% | LOX IMVI melanoma 78.6% | SK-MEL-28 melanoma 112%

Cc1ccc(-c2nc3nc(-c4ccccc4)nc(N4CCN(S(=O)(=O)c5ccccc5)CC4)c3o2)cc1
active: SNB-75 CNS -17.2%
inactive: HCT-15 colon 103% | HT29 colon 97.7% | SNB-19 CNS 32.9% | U251 CNS 78.9% | PC-3 prostate 96.4% | SK-MEL-5 melanoma 95% | UACC-62 melanoma 101% | LOX IMVI melanoma 96.7% | SK-MEL-28 melanoma 106%

COc1ccc(-c2ccc(-c3ccc(C(=N)N)cn3)s2)cc1Cl
active: HCT-15 colon -72.5% | HT29 colon -52.6% | SNB-75 CNS -98.4% | SNB-19 CNS -73.9% | U251 CNS -62.2% | PC-3 prostate -80.9% | SK-MEL-5 melanoma -48.4% | UACC-62 melanoma -92.3% | LOX IMVI melanoma -84.5% | SK-MEL-28 melanoma -86.6%

CCCCCCCCN(CCCCCCCC)CC(O)c1cc(Cl)ccc1OC (stereo not given)
inactive: HCT-15 colon 61.8% | HT29 colon 38.7% | SNB-75 CNS 76.5% | SNB-19 CNS 91.2% | U251 CNS 78.6% | PC-3 prostate 71.9% | SK-MEL-5 melanoma 56% | UACC-62 melanoma 64.6% | LOX IMVI melanoma 13.1% | SK-MEL-28 melanoma 80.5%

CC1=C2[C@@H](CC1)[C@]1(C)O[C@@](C(C)C)(C[C@H]1OC(=O)CO)[C@H]2OC(=O)C1CC1c1ccccc1 (stereo not given in full)
inactive: HCT-15 colon 96.8% | HT29 colon 75% | SNB-75 CNS 102% | SNB-19 CNS 88.5% | U251 CNS 79.6% | PC-3 prostate 62.6% | SK-MEL-5 melanoma 95% | UACC-62 melanoma 53.3% | LOX IMVI melanoma 77% | SK-MEL-28 melanoma 114%

O=C(Nc1ccc(Cl)c(Cl)c1)Nc1ccc(Cl)c(Cl)c1
-16.7% (active) and 18.2% (inactive): HCT-15 colon
active: HT29 colon -82.6% and 7.52% | LOX IMVI melanoma -89.4% and 9.39%
-94.2% (active) and 38.3% (inactive): SNB-75 CNS
-97.2% (active) and 34.6% (inactive): SK-MEL-5 melanoma
-84.3% (active) and 13.3% (inactive): U251 CNS
-89.2% (active) and 12.2% (inactive): UACC-62 melanoma
-78.8% (active) and 34.9% (inactive): SK-MEL-28 melanoma
-62% (active) and 26.5% (inactive): SNB-19 CNS
-80.2% (active) and 11.1% (inactive): PC-3 prostate

COc1ccc(/C=N/NC(=O)CN2CCN(c3cc4c(cc3F)c(=O)c(C(=O)O)cn4C3CC3)CC2)cc1O
inactive: HCT-15 colon 109% | HT29 colon 96.1% | SNB-75 CNS 106% | SNB-19 CNS 94.4% | U251 CNS 95.3% | PC-3 prostate 93% | SK-MEL-5 melanoma 89.8% | UACC-62 melanoma 97.6% | LOX IMVI melanoma 97.9% | SK-MEL-28 melanoma 109%

COc1cc(/C=C2\C(=O)N(CCCCn3c4ccccc4c(=O)c4ccccc43)c3ccccc32)cc(OC)c1O
inactive: HCT-15 colon 36.3% | HT29 colon 41.6% | SNB-75 CNS 51.7% | SNB-19 CNS 62.7% | U251 CNS 67.5% | PC-3 prostate 39.9% | SK-MEL-5 melanoma 55.3% | UACC-62 melanoma 37.5% | LOX IMVI melanoma 52.8% | SK-MEL-28 melanoma 68.5%
